From PubChem BioAssay AID743449 (Broad Institute, 2014)
The whole screen tested about 9,900 compounds, of which about 90 (0.9%) were called active. Roughly 2% stayed inconclusive and do not appear here. The sample holds actives, similar compounds and a random draw of the others, so the mix is not that of the screen.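 The calls were made as follows: active = mean normalized replicate activity at least 50 and at least half of replicates each reaching 50; inconclusive = only one of the two criteria met; inactive = neither criterion met.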

Experiment: reduction of CTGF mRNA in DLD1 cells – DLD1 colon cancer cells, RT-qPCR, single point, primary screen (AID 743449);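 also: 0% = neutral control wells and 100% = dasatinib control wells; higher means stronger suppression of CTGF expression like dasatinib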
Conditions: 24 h, at 12.5 µM, active compounds read high

Compound	inhibition
COc1ccc(C(=O)N2C[C@H]3[C@@H](c4ccccc42)[C@@H](CO)N3Cc2ccccc2Cl)cc1	-11.9% (inactive)
Cc1ccc(S(=O)(=O)Nc2ccc3c(c2)C(=O)N([C@H](C)CO)C[C@H](C)[C@@H](CN(C)S(=O)(=O)c2cccs2)OCCCC[C@H](C)O3)cc1	-31% (inactive)
O=C(Nc1ccc(C(F)(F)F)cc1)Nc1ccc2c(c1)[C@H]1C[C@H](CC(=O)N3CCc4ccccc4C3)O[C@@H](CO)[C@H]1O2	57.2% (active)
Cc1ccccc1-c1ccc([C@H]2[C@@H](CO)N3CCCCN(S(=O)(=O)Cc4ccccc4)C[C@H]23)cc1	-18.5% (inactive)
C[C@@H](NC(=O)C[C@@H]1CC[C@H]2[C@@H](COc3ccc(NC(=O)C4CCOCC4)cc3C(=O)N2C)O1)c1ccccc1	-5.56% (inactive)
COc1ccc(NC(=O)N(C)C[C@@H]2Oc3c(NC(=O)CCCCCC(=O)Nc4ccccc4N)cccc3C(=O)N([C@@H](C)CO)C[C@H]2C)cc1	1.84% (inactive)
C[C@@H]1CCCCO[C@@H](CN(C)C(=O)Nc2ccccc2)[C@H](C)CN([C@@H](C)CO)C(=O)c2cc(NC(=O)Nc3ccccc3)ccc2O1	16.9% (inactive)
O=C(Nc1ccc2c(c1)[C@H]1C[C@@H](CC(=O)N3CCc4ccccc4C3)O[C@H](CO)[C@H]1O2)c1ccc2c(c1)OCO2	56.2% (active)
C[C@@H](NC(=O)C[C@@H]1C[C@H]2c3cc(NS(=O)(=O)c4ccc(F)cc4)ccc3O[C@H]2[C@@H](CO)O1)c1ccccc1	-0.447% (inactive)
CC(C)[C@H]1C(=O)N[C@H](c2cccc(Cl)c2)CC=CC[C@H](C)Oc2ccccc2C(=O)N1C (mixture of isomers)	-2.2% (inactive)
C[C@H](CO)N1C[C@H](C)[C@@H](CN(C)C(=O)Nc2ccc3c(c2)OCO3)Oc2c(NC(=O)c3nc4ccccc4s3)cccc2C1=O	46.6% (inactive)
C[C@@H]1CN([C@H](C)CO)S(=O)(=O)c2ccc(C#Cc3cccc(F)c3)cc2O[C@@H]1CN(C)S(=O)(=O)c1cn(C)cn1	72.6% (active)
O=C([C@@H]1[C@@H](CO)[C@@H]2Cn3c(ccc(-c4ccc(F)cc4)c3=O)[C@@H]2N1Cc1cocn1)N1CCCCC1	-1.91% (inactive)
COc1ccc(S(=O)(=O)N(C)C[C@@H]2Oc3c(NC(=O)c4nc5ccccc5s4)cccc3C(=O)N([C@H](C)CO)C[C@H]2C)cc1	9.74% (inactive)
C[C@@H]1CN([C@@H](C)CO)C(=O)c2c(c3ccccc3n2C)-c2ccccc2CO[C@@H]1CN(C)Cc1cccc(C(F)(F)F)c1	-39% (inactive)
Cc1cc(C(=O)Nc2ccc3c(c2)C(=O)N(C)[C@@H]2CC[C@@H](CC(=O)O)O[C@H]2CO3)no1	8.49% (inactive)
C[C@H](CO)N1C[C@H](C)[C@H](CN(C)C(=O)Nc2ccc(-c3cccs3)cc2)OCc2cnnn2CCCC1=O	13.8% (inactive)
O=C(Nc1ccc(F)cc1)N1CC(=O)N2[C@H](C1)[C@@H](c1ccc(-c3cccc(F)c3)cc1)[C@@H]2CO	-72.3% (inactive)
C[C@H]1CN([C@@H](C)CO)C(=O)c2c(c3ccccc3n2C)-c2ccccc2CO[C@@H]1CN(C)S(=O)(=O)c1ccc([N+](=O)[O-])cc1	23.9% (inactive)
CC(C)NC(=O)N[C@H]1CC[C@H](CC(=O)NCCCN(C)C)O[C@@H]1CO	12% (inactive)
COc1ccccc1C#Cc1ccc([C@@H]2[C@@H](C#N)N(C(=O)C3CCC3)[C@@H]2CO)cc1	21% (inactive)
CNC[C@@H]1Oc2c(NC(=O)Nc3cccc4ccccc34)cccc2C(=O)N([C@@H](C)CO)C[C@H]1C	17% (inactive)

Compound	inhibition
COc1ccc(NC(=O)N(C)C[C@H]2Oc3c(NC(=O)CCCCCC(=O)Nc4ccccc4N)cccc3C(=O)N([C@H](C)CO)C[C@@H]2C)cc1	51% (active)
C[C@@H]1CN([C@H](C)CO)C(=O)c2ccccc2-c2ccccc2CO[C@@H]1CN(C)C(=O)Nc1ccc(-c2ccccc2)cc1	39.6% (inactive)
O=C(Nc1ccc2c(c1)[C@@H]1C[C@@H](CC(=O)N3CCc4ccccc4C3)O[C@H](CO)[C@@H]1O2)c1ccc2c(c1)OCO2	21.2% (inactive)
CCN1[C@@H]2c3ccc(C4=CCCC4)c(=O)n3C[C@@H]2[C@@H](CO)[C@@H]1C(=O)NC1Cc2ccccc2C1	-18.3% (inactive)
CC(C)(C)[S@](=O)N1Cc2cc(C(=O)NCCc3ccncc3)nc(-c3cccc(-c4cccc(C#N)c4)c3)c2[C@@H]1CCO	79.3% (active)
C[C@@H]1CN([C@H](C)CO)C(=O)c2ccccc2-c2ccccc2CO[C@@H]1CN(C)Cc1ccccc1C(F)(F)F	69.6% (active)
COc1cccc(NC(=O)N[C@H]2CC[C@@H](CC(=O)N3CCN(C)CC3)O[C@@H]2CO)c1	-6.95% (inactive)
COc1ccc2c3c(n(C)c2c1)[C@H](CO)N(Cc1ccncc1)CC31CN(C(=O)Nc2cccc(F)c2)C1	46.1% (inactive)
CCS(=O)(=O)Nc1ccc2c(c1)C(=O)N(C)C[C@H](OC)[C@H](C)CN(C(=O)c1ccc3c(c1)OCO3)[C@@H](C)CO2	-9.16% (inactive)
C[C@H](CO)N1C[C@H](C)[C@@H](CN(C)Cc2ccc(Oc3ccccc3)cc2)OCc2ccccc2-c2ccccc2C1=O	-10.6% (inactive)
Cc1ccc(S(=O)(=O)Nc2ccc3c(c2)CC(=O)N([C@H](C)CO)C[C@@H](C)[C@H](CN(C)S(=O)(=O)c2ccccc2)O3)cc1	-17.2% (inactive)
CCc1nc(N2[C@H](CO)[C@H](c3ccccc3-c3ccc(F)cc3)[C@@H]2C#N)sc1C	-17.7% (inactive)
CCC(=O)N1C[C@@H](C)[C@@H](OC)CN(C)C(=O)c2cc(NC(=O)Nc3ccc(Cl)cc3)ccc2OC[C@H]1C	-27.4% (inactive)
CCCC(=O)Nc1ccc2c(c1)C(=O)N(C)[C@H]1CC[C@@H](CC(=O)N3CCCCC3)O[C@@H]1CO2	-2.53% (inactive)
CCC(=O)N1C[C@H](C)[C@@H](OC)CN(C)C(=O)c2cc(NC(=O)Nc3ccc(Cl)cc3)ccc2OC[C@@H]1C	59.6% (active)
CNC[C@@H]1OCCCC[C@H](C)Oc2ccc(NS(=O)(=O)c3ccc(F)cc3)cc2C(=O)N([C@@H](C)CO)C[C@H]1C	-4.63% (inactive)
COc1ccccc1C#Cc1ccc([C@H]2[C@H](CO)N3CCCCN(C(=O)C4CCC4)C[C@@H]23)cc1	68.7% (active)
C[C@H]1CN([C@@H](C)CO)C(=O)CCCn2nncc2CO[C@H]1CN(C)C(=O)Nc1ccc2c(c1)OCCO2	-11.1% (inactive)
O=C1CCCCn2nncc2COC[C@H](Cc2ccccc2)N1	-21.7% (inactive)
C[C@@H]1CN([C@@H](C)CO)C(=O)c2ccccc2-c2ccccc2CO[C@@H]1CN(C)S(=O)(=O)c1cn(C)cn1	63% (active)
COc1ccc(S(=O)(=O)N(C)C[C@@H]2Oc3c(NC(=O)c4nc5ccccc5s4)cccc3C(=O)N([C@@H](C)CO)C[C@@H]2C)cc1	34.9% (inactive)
CCCN1C[C@@H](C)[C@H](OC)CN(C)C(=O)c2cc(NS(=O)(=O)c3ccccc3)ccc2OC[C@@H]1C	-22.6% (inactive)
